Here are results for 30 molecules from PubChem BioAssay (Tox21).

Several values for one entry are separate records, joined by “and”; a condition that tells them apart may be missing. Equal entries are not always repeated. Results filed as inconclusive are left out. Entries that show only a call come without a potency. Activity calls are given as the source filed them. Calls come from the whole dose curve; as a rule, active = well fitted curve in the direction sought with a large enough effect in the repeat runs; inconclusive = weak or mixed curves; inactive = no such curve, though single readings can be large; an effect the other way counts as inactive or inconclusive.
Note: nearly all actives have a fitted effect of over 50% in size.
Potency is the fitted concentration of half-maximal effect.

The first experiment is described as follows: qHTS assay to identify small molecule agonists of the RXR signaling pathway - cell viability counter screen (AID 1159529). Particulars: RXR-alpha-bla HEK293T viability, CellTiter-Glo, 16 h; series mostly up to 76.8 µM. An outline of the steps: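 Luminescence from CellTiter-Glo (30 min, RT) measured viability in the same wells as the beta-lactamase reporter readout. Cells: GeneBLAzer RXR-alpha HEK 293T, 2% charcoal-stripped FBS. Compound exposure 16 hr, 37 C.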
For orientation: Quantitative high-throughput screening tests each substance at several concentrations.
For `CN(C)c1ccc(N)cc1`, the Potency is 42.6 µM (active).

In the case of `Nc1c(Cl)c(Cl)c(Cl)c(Cl)c1Cl`, the Potency entry is “inactive”.

For `CCC1(CC)C(=O)N=C(O)NC1=O`, the Potency entry was “inactive”.

On to `COP(=O)(OC)Oc1ccc([N+](=O)[O-])cc1`, for which the Potency entry is “inactive”.

In the case of `CC(C)Br`, the Potency entry is “inactive”.

For the molecule `CCn1cc[n+](C)c1` (tested in a mixture with another compound), the Potency result was “inactive”.

`C=C(C)C(=O)[O][Sn]([CH2]CCC)([CH2]CCC)[CH2]CCC`: the Potency was 1.1 µM (active).

Regarding `O=S(=O)(O)F`, the Potency result was “inactive”.

On to `N#Cc1sc2c(=O)c3ccccc3c(=O)c=2sc1C#N`, for which the Potency is 9.77 µM (active).

Consider `NC(=O)C(Cl)Cl`, for which the Potency entry was “inactive”.

In the case of `CCC(C)c1cccc(C(C)CC)c1O` (centres undefined), the Potency entry is “inactive”.

Consider `CCCCN(CCCC)C(=S)S`, for which the Potency result is “inactive”.

As for `CCN(CC)C(=S)S`, the Potency is 19.4 µM (active).

As to `O=[N+]([O-])c1ccccc1-c1ccccc1`, the Potency entry is “inactive”.

For the molecule `C[N+]1(C)[C@@H]2CC[C@H]1CC(OC(=O)C(CO)c1ccccc1)C2` (some centres undefined), the Potency entry was “inactive”.

Take `CO/N=C(\C(=O)OC)c1ccccc1CO/N=C(\C)c1cccc(C(F)(F)F)c1`: the Potency entry was “inactive”.

As for `COP(=S)(OC)Oc1nc(Cl)c(Cl)cc1Cl`, the Potency entry was “inactive”.

On to `COP(=S)(OC)Oc1ccc([N+](=O)[O-])c(C)c1`, for which the Potency entry was “inactive”.

As for `S=C=Nc1ccccc1`, the Potency entry was “inactive”.

The nature of another experiment: qHTS assay to identify small molecule antagonists of the retinoic acid receptor (RAR) signaling pathway (AID 1159552). Particulars: C3RL4 RARE luciferase reporter, retinol-stimulated, 6 h; series mostly up to 92.4 µM. In a few lines: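 Luminescence from a RARE luciferase reporter in C3RL4 cells served as read-out. Cells received compounds together with 1 uM final retinol and incubated 6 hr at 37 C before detection reagent was added for 30 min at room temperature.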
With `O=[N+]([O-])c1cccc2cccc([N+](=O)[O-])c12`, the Potency was 54.7 µM (active).

For the molecule `CCN1CCC2(CC1)COc1cc3c(cc12)N(C(=O)c1ccc(-c2ccc(-c4nnc(C)o4)cc2C)cc1)CC3`, the Potency is 56.4 µM (active).

`O=NN(CCO)CCO`: the Potency entry is “inactive”.

Consider `COC(=O)c1cc(Oc2ccc(Cl)cc2Cl)ccc1[N+](=O)[O-]`, for which the Potency result is “inactive”.

As for `C#CCO`, the Potency result is “inactive”.

Consider `CC(C)N(C(=O)CCl)c1ccccc1`, for which the Potency is 27.3 µM (active) and 30.6 µM (active).

`Oc1cc(Cl)c(Cl)c(Cl)c1Cl`: the Potency was 53.2 µM (active).

On to `COc1nc(C)nc(NC(=O)NS(=O)(=O)c2ccccc2Cl)n1`, for which the Potency result was “inactive”.

`Clc1cc(Cl)c(-c2cc(Cl)c(Cl)cc2Cl)cc1Cl`: the Potency result is “inactive”.

With `ClCBr`, the Potency entry is “inactive”.

Turning to `c1ccc(N=NNc2ccccc2)cc1`, the Potency result was “inactive”.

`CN(C)c1ccc(N)cc1`: the Potency result was “inactive”.

`Nc1c(Cl)c(Cl)c(Cl)c(Cl)c1Cl`: the Potency result is “inactive”.

With `CCC1(CC)C(=O)N=C(O)NC1=O`, the Potency entry was “inactive”.

Regarding `COP(=O)(OC)Oc1ccc([N+](=O)[O-])cc1`, the Potency result is “inactive”.

In the case of `CC(C)Br`, the Potency result is “inactive”.

Take `C=C(C)C(=O)[O][Sn]([CH2]CCC)([CH2]CCC)[CH2]CCC`: the Potency is 2.73 µM (active).

Turning to `O=S(=O)(O)F`, the Potency entry is “inactive”.

For the molecule `N#Cc1sc2c(=O)c3ccccc3c(=O)c=2sc1C#N`, the Potency is 30.6 µM (active).

As to `NC(=O)C(Cl)Cl`, the Potency result is “inactive”.

Take `CCCCN(CCCC)C(=S)S`: the Potency result was “inactive”.

Consider `O=[N+]([O-])c1ccccc1-c1ccccc1`, for which the Potency entry was “inactive”.

Regarding `C[N+]1(C)[C@@H]2CC[C@H]1CC(OC(=O)C(CO)c1ccccc1)C2` (some centres undefined), the Potency entry is “inactive”.

Consider `COP(=S)(OC)Oc1nc(Cl)c(Cl)cc1Cl`, for which the Potency result was “inactive”.

Turning to `S=C=Nc1ccccc1`, the Potency entry is “inactive”.
